Laboratory results taken from PubChem BioAssay (NCATS).
A number with no mark means an inactive call. How the calls were made is not given here.

Test system: HIV-1 nucleocapsid protein NCp7 (binding to TG oligonucleotide)
Assay: HIV Nucleocapsid (AID 346);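 further: potency is for inhibitors that block NC binding and lower polarization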
Details: HIV-1 NC / fluorescein-TGTGTGTG probe, fluorescence polarization
How it was run: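 10 nM TG4xF probe with 100 nM nucleocapsid protein in high-salt Hepes pH 7.5 (250mM NaCl) containing 1uM ZnCl2 and reducing agents. Compound inhibition of binding was read as fluorescein polarization after 1 hr at room temperature.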
Potency means the concentration at half of the fitted maximal effect.

| Structure (SMILES) | Potency |
| --- | --- |
| CN1CCCC2(CCN(S(=O)(=O)c3ccccc3)CC2)C1 | > 20 µM |
| CC(=O)NCCNc1ncnc2ccc(-c3ccccc3C)cc12 | > 20 µM |
| N#Cc1ccc(CN2CCCC3(CCNCC3)C2)cc1 | > 20 µM |
| CS(=O)(=O)N1CCC2(CCCN(c3ccccn3)C2)CC1 | > 20 µM |
| O=C(Nc1cccc(F)c1)N1CCCC2(CCN(S(=O)(=O)c3ccccc3)CC2)C1 | > 20 µM |
| COc1cccc(-c2ccc3ncnc(N4CCOCC4)c3c2)c1 | > 20 µM |
| O=C(c1ccco1)N1CCC2(CC1)CCN(c1ccccn1)CC2 | > 20 µM |
| Cc1nc2cnc(N(C)C)nc2n(C[C@H]2CCCO2)c1=O | > 20 µM |
| Clc1ccccc1-c1nccc(NCc2ccccc2)n1 | > 20 µM |
| COc1ncc2nc(C)c(=O)n(C3CC3)c2n1 | > 20 µM |
| COc1ccc(C(=O)N2CCC3(CCN(Cc4cc(C(F)(F)F)cc(C(F)(F)F)c4)CC3)CC2)cc1 | > 20 µM |
| COc1cccc(Cn2c(=O)c(-c3ccc(F)cc3)nc3cnc(N(C)C)nc32)c1 | > 20 µM |
| COc1ccc(Oc2ncc3nc(-c4cccs4)c(=O)n(CCC#N)c3n2)cc1 | > 20 µM |
| O=C(c1cnccn1)N1CCC[C@@]2(CCN(Cc3ccccc3)C2)C1 | > 20 µM |
| CN1CCN(c2nc(-c3ccoc3)nc3ccccc23)CC1 | > 20 µM |
| COc1cccc(-c2cncnc2NCc2ccccc2)c1 | > 20 µM |
| COc1ccc(C(=O)N2CCC[C@@]3(CCN(c4ccccc4)C3)C2)cc1 | > 20 µM |
| COc1cccc(Cn2c(=O)c(-c3ccc(F)cc3)nc3cnc(OC)nc32)c1 | > 20 µM |
| O=C(Nc1cccc(F)c1)N1CC2(CCN(C(=O)c3cc(C(F)(F)F)cc(C(F)(F)F)c3)CC2)C1 | > 4 µM |
| COc1ccc(C(=O)N2CCC3(CCCN(Cc4nccs4)C3)CC2)cc1 | > 20 µM |

| Structure (SMILES) | Potency |
| --- | --- |
| Cc1cnc(CNc2cc(-c3c(C)noc3C)ncn2)cn1 | > 20 µM |
| CN1CCN(c2ncnc3ccc(-c4ccc5c(c4)OCO5)cc23)CC1 | > 20 µM |
| c1ccc(C(c2ccccc2)N2CC[C@@]3(CCCNC3)C2)cc1 | > 20 µM |
| O=c1c(-c2ccc(F)c(F)c2)nc2cncnc2n1Cc1ccccc1 | > 20 µM |
| c1nc(NCCN2CCOCC2)c2cc(-c3ccc4c(c3)OCO4)ccc2n1 | > 20 µM |
| COc1ncc2nc(-c3cn(C)c4ccccc34)c(=O)n(C)c2n1 | > 20 µM |
| O=C(c1cnccn1)N1CCC[C@@]2(CCN(c3cccc(-c4ccccc4)c3)C2)C1 | > 20 µM |
| CCNc1ncc2nc(-c3ccc(OC)cc3)c(=O)n(-c3ccc(OC)cc3)c2n1 | > 4 µM |
| O=c1c(-c2cc(F)cc(F)c2)nc2cncnc2n1Cc1ccc(F)cc1 | > 20 µM |
| CN1CCN(c2ncc3nc(CCc4ccccc4)c(=O)n(C4CC4)c3n2)CC1 | > 20 µM |
| COc1cccc(Nc2ncc3nc(-c4cc(F)cc(F)c4)c(=O)n(C[C@H]4CCCO4)c3n2)c1 | > 20 µM |
| c1ccc(C(c2ccccc2)N2CCCC3(CCNCC3)C2)cc1 | > 20 µM |
| CC(=O)NCCNc1cc(-c2ccccc2C(F)(F)F)ncn1 | > 20 µM |
| O=C(c1cc(C(F)(F)F)cc(C(F)(F)F)c1)N1CCC2(CC1)CCN(c1ccccn1)CC2 | > 20 µM |
| COc1ncc2nc(C)c(=O)n(CCc3ccccc3)c2n1 | > 20 µM |
| COCC(=O)N1CCC2(CCCN(C(=O)Nc3ccccc3)C2)CC1 | > 20 µM |
| O=c1c(-c2ccc(F)cc2)nc2cnc(N3CCNCC3)nc2n1Cc1cccs1 | > 20 µM |
| O=c1cnc2cnc(Nc3ccccc3)nc2n1C1CC1 | > 20 µM |
| COc1cccc(Cn2c(=O)cnc3cnc(OC)nc32)c1 | > 20 µM |
| CS(=O)(=O)Nc1cccc(-c2ccc3ncnc(Nc4ccc(F)cc4)c3c2)c1 | > 20 µM |
